Results filed as inconclusive are left out. Unmarked numbers belong to inactive results. Calls of active or inactive are those of the source. Unless noted, calls follow the shape of the dose curve; as a rule, active = well fitted curve in the direction sought with a large enough effect in the repeat runs; inconclusive = weak or mixed curves; inactive = no such curve, though single readings can be large; an effect the other way counts as inactive or inconclusive.

Experiment [1] can be described thus: qHTS assay to identify small molecule antagonists of the thyroid receptor (TR) signaling pathway (AID 743065). Also: nearly all actives have a fitted effect of over 55% in size. Also: potency is read from the fitted curve at half-maximal effect. A digest of the protocol: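 GH3.TRE-Luc rat pituitary cells carrying two TR response elements driving luciferase were plated for 4 h, given compound plus 1 nM T3 (final), and incubated 23.5 h at 37 C. ONE-Glo luminescence measured reporter inhibition; CellTiter-Fluor fluorescence tracked cytotoxicity.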
Background: In qHTS, concentration-response curves come from the screen itself.

Experiment [2] has as its system thyroid hormone receptor (rat, GH3 cells). The experiment can be described thus: qHTS assay to identify small molecule agonists of the thyroid receptor (TR) signaling pathway (AID 743066; calls by dose curve).
A short description of experiment [3]: qHTS assay to identify small molecule antagonists of the estrogen receptor alpha (ER-alpha) signaling pathway - cell viability counter screen (AID 743074; calls by dose curve;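 also: HEK293 cells carrying ER-alpha-UAS-bla reporter stimulated with 17beta-estradiol; nearly all actives have a fitted effect of over 45% in size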).
Experiment [4] can be described thus: qHTS assay to identify small molecule antagonists of the estrogen receptor alpha (ER-alpha) signaling pathway using the BG1 cell line - cell viability counter screen (AID 743081).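 Also: compound given together with 17beta-estradiol as the ER stimulus; nearly all actives have a fitted effect of over 45% in size.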
The next experiment concerns the target Aromatase (Homo sapiens) (UniProt P11511). The experiment can be described thus: qHTS assay to identify aromatase inhibitors (AID 743083). Also: nearly all actives have a fitted effect of over 55% in size. Also: potency is read from the fitted curve at half-maximal effect.
The nature of experiment [5]: qHTS assay to identify aromatase inhibitors - cell viability counter screen (AID 743084).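 Also: cells stimulated with testosterone during compound exposure; nearly all actives have a fitted effect of over 55% in size.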
The target of experiment [6] is Estrogen receptor (Homo sapiens) (UniProt P03372). The experiment can be described thus: qHTS assay to identify small molecule agonists of the estrogen receptor alpha (ER-alpha) signaling pathway (AID 743075; calls by dose curve;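 also: HEK293 GripTite cells with ER-alpha and UAS-driven beta-lactamase reporter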).
Chain of Estrogen receptor (Homo sapiens) (P03372 whole entry, looked up): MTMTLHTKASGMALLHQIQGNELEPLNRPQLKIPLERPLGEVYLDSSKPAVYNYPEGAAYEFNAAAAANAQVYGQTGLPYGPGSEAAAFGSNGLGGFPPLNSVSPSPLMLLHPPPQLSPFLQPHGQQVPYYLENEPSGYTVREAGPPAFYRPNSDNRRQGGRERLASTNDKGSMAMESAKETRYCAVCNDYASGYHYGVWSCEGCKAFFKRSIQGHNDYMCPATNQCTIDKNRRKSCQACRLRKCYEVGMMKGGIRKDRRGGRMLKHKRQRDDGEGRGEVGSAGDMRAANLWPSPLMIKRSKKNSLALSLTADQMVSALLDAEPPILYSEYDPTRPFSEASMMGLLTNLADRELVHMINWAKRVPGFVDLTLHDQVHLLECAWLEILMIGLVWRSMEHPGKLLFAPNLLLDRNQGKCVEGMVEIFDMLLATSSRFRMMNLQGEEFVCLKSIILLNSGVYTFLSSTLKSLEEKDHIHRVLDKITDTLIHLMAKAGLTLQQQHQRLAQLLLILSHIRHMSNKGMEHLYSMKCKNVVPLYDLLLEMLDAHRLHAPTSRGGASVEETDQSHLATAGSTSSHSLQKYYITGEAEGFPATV
The target is the same in experiment [7]. The experiment can be described thus: qHTS assay to identify small molecule agonists of the estrogen receptor alpha (ER-alpha) signaling pathway using the BG1 cell line (AID 743079). Also: potency is read from the fitted curve at half-maximal effect. As to all read-outs here: nearly all actives have a fitted effect of over 20% in size. As to conditions: BG1Luc4E2 cells, ERE-luciferase agonist, 22 h; for activation: at 70.3 µM (top of the series).
Experiment [8] in a line: qHTS assay to identify small molecule antagonists of the estrogen receptor alpha (ER-alpha) signaling pathway using the BG1 cell line (AID 743080; calls by dose curve;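 also: BG1 cells stimulated with 17beta-estradiol alongside compound; nearly all actives have a fitted effect of over 25% in size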; also: potency is read from the fitted curve at half-maximal effect). An outline of the steps:
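BG1-Luc-4E2 cells (endogenous full-length ER-alpha, 4xERE luciferase) hormone-starved 5 days in charcoal-stripped FBS, plated 4,000/well for 24 h, then compound plus 17beta-estradiol for 21.5 h at 37 C; ONE-Glo luminescence read.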
% is scaled to controls: 0 for no effect and ±100 for the full control effect.

Chain of Aromatase (Homo sapiens) (P11511 whole entry, looked up): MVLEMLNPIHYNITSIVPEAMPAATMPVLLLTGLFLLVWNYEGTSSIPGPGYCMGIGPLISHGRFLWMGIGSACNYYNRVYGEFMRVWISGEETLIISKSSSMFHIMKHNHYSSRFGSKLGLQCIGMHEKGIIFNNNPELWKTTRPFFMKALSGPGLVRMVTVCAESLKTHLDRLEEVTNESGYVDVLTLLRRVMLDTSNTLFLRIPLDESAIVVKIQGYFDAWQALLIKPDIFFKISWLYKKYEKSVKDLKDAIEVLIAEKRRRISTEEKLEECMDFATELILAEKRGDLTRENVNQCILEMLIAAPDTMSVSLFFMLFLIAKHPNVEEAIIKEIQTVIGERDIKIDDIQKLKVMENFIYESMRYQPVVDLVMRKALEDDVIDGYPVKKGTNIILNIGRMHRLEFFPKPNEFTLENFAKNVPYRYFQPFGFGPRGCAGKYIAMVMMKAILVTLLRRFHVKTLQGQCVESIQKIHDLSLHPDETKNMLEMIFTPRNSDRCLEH

Turning to `N#CC(O)c1ccccc1` (centres undefined), the Potency result (in experiment [1]; in [2]; in experiment [4]; with Aromatase (Homo sapiens); in experiment [5]) was “inactive” each time. For the same compound, in experiment [3], the outcome was inactive.

Turning to `COc1cc(OC)nc(Sc2cccc(Cl)c2C(=O)O)n1`, the Potency result (in experiment [1]; in experiment [2]; in experiment [4]; with Aromatase (Homo sapiens); in experiment [5]) was “inactive” throughout. The outcome in [3] was inactive.

Consider `CC(C1CC1)C(O)(Cn1cncn1)c1ccc(Cl)cc1` (centres undefined), for which the Potency result in [1], in experiment [2], in experiment [4] and in [5] was “inactive” each time. In experiment [3], the call was inactive. For the same compound, the Potency with Aromatase (Homo sapiens) was 24.2 µM (active).

`CCC(C)(C)c1cc(-n2nc3ccccc3n2)c(O)c(C(C)(C)CC)c1`: the Potency entry (in [1]; in experiment [2]; in experiment [4]; with Aromatase (Homo sapiens); in [5]) was “inactive” in each case. In addition, in [3], the result was inactive.

As for `Nc1cc2c3c(c1)C(c1ccccc1)=N[C@@H](NC(=O)c1cccnc1)C(=O)N3CC2`, the Potency entry (in experiment [1]; in experiment [2]; in experiment [6]; in experiment [4]; with Aromatase (Homo sapiens); in experiment [5]) was “inactive” in each case. Moreover, the result in experiment [3] was inactive. For the same compound, the activation in experiment [7] is -22.1%.

Take `CCOC(=O)CP(=O)(OCC)OCC`: the Potency entry (in experiment [1]; in experiment [2]; in [6]; in experiment [8]; in [4]; with Aromatase (Homo sapiens)) was “inactive” in each case. For the same compound, in experiment [5], the Potency entry was “inactive”. Moreover, in [3], the result was inactive.

As to `CCCCC(=O)Cl`, the Potency result in experiment [1], in [2] and in [4] was “inactive” in each case. For the same compound, in experiment [3], the call was inactive.

Take `CC(C)(C)C(=O)C(Oc1ccc(Cl)cc1)n1cncn1` (centres undefined): the Potency result in experiment [1], in [2], in experiment [4] and in experiment [5] was “inactive” throughout. In addition, the compound was classed as inactive in experiment [3]. In addition, the Potency with Aromatase (Homo sapiens) was 54.4 µM (active).

As for `COCC(=O)N(c1c(C)cccc1C)N1CCOC1=O`, the Potency result (in experiment [1]; in experiment [2]; in [4]; with Aromatase (Homo sapiens); in [5]) was “inactive” each time. Further, the outcome in experiment [3] was inactive.

In the case of `CCNc1nc(NC(C)C)nc(OC)n1`, the Potency entry (in [1]; in experiment [2]; in [4]; in the experiment with Aromatase (Homo sapiens)) was “inactive” in each case. For the same compound, the outcome in experiment [3] was inactive.

As for `ClCC(Cl)Cl`, the Potency entry (in experiment [1]; in experiment [2]; in experiment [8]; in experiment [4]; in the experiment with Aromatase (Homo sapiens); in [5]) was “inactive” throughout. Further, the call in experiment [3] was inactive.

In the case of `CNC(=O)Oc1c(C(C)(C)C)cc(C)cc1C(C)(C)C`, the Potency result (in experiment [1]; in [2]; in experiment [4]; with Aromatase (Homo sapiens); in experiment [5]) was “inactive” each time. In addition, the outcome in experiment [3] was inactive.

As to `COc1ccc(C(=O)N2CCCC2=O)cc1`, the Potency entry (in experiment [1]; in [2]; in [4]; in the experiment with Aromatase (Homo sapiens); in experiment [5]) was “inactive” throughout. For the same compound, in experiment [3], the compound was called inactive.

With `CCCCOC(=O)c1ccccc1C(=O)O`, the Potency result (in experiment [1]; in experiment [2]; in [4]; in the experiment with Aromatase (Homo sapiens); in experiment [5]) was “inactive” in each case. Further, the compound was classed as inactive in experiment [3].

In the case of `CC1CCC(=O)O1` (centres undefined), the Potency result in [1], in experiment [2] and in experiment [4] was “inactive” in each case. The result in [3] was inactive.

Consider `O=[N+]([O-])c1cccc(O)c1`, for which the Potency result (in experiment [1]; in experiment [2]; in experiment [4]; in the experiment with Aromatase (Homo sapiens); in [5]) was “inactive” throughout. In experiment [3], the compound was classed as inactive.

Turning to `CN1CCN(C(=O)O[C@H]2c3nccnc3C(=O)N2c2ccc(Cl)cn2)CC1`, the Potency result (in [1]; in [2]; in experiment [4]; in the experiment with Aromatase (Homo sapiens); in [5]) was “inactive” throughout. Also, the outcome in experiment [3] was inactive.

`CC(N)=S`: the Potency result (in experiment [1]; in experiment [2]; in [4]; in the experiment with Aromatase (Homo sapiens); in experiment [5]) was “inactive” each time. The result in [3] was inactive.

With `O=C(CCN1CC1)OCC(CO)(COC(=O)CCN1CC1)COC(=O)CCN1CC1`, the Potency entry (in experiment [1]; in [2]; in experiment [4]; in the experiment with Aromatase (Homo sapiens)) was “inactive” in each case. Besides, in [3], the outcome was inactive.

With `CCCCOP(=O)(O)OCCCC`, the Potency entry (in [1]; in experiment [2]; in [8]; in experiment [4]; in the experiment with Aromatase (Homo sapiens); in [5]) was “inactive” each time. In addition, the call in [3] was inactive. For the same compound, in experiment [7], the Potency was 24.3 µM (active).

`CC(Cl)(Cl)[N+](=O)[O-]`: the Potency result (in experiment [1]; in [2]; in experiment [6]; in experiment [8]; in experiment [4]; with Aromatase (Homo sapiens)) was “inactive” in each case. Further, in experiment [5], the Potency entry is “inactive”. In addition, the activation in experiment [7] is -5.99%.

Take `N#CC(CCc1ccc(Cl)cc1)(Cn1cncn1)c1ccccc1` (centres undefined): the Potency was 34.4 µM (active) in experiment [1], 61.1 µM (active) in experiment [8] and 30.6 µM (active) in the experiment with Aromatase (Homo sapiens). Besides, the Potency result in experiment [2], in [6], in [4] and in experiment [5] was “inactive” each time.

For the compound `CCCCCCBr`, the Potency entry (in experiment [1]; in [2]; in experiment [4]; with Aromatase (Homo sapiens); in [5]) was “inactive” each time. Further, in experiment [3], the compound was called inactive.

As to `CC1=NNC(=O)N(/N=C/c2cccnc2)C1`, the Potency entry (in experiment [1]; in experiment [2]; in experiment [4]; with Aromatase (Homo sapiens); in [5]) was “inactive” throughout. In experiment [3], the call was inactive.

In the case of `CN(C)CCc1ccc(O)cc1`, the Potency entry (in experiment [1]; in experiment [2]; in experiment [4]; with Aromatase (Homo sapiens); in [5]) was “inactive” throughout. In addition, in experiment [3], the outcome was inactive.

As to `C(CCOCC1CO1)COCC1CO1` (centres undefined), the Potency in [1] was 42.6 µM (active). In addition, the Potency result (in experiment [2]; in experiment [6]; in experiment [8]; in [4]; in the experiment with Aromatase (Homo sapiens); in experiment [5]) was “inactive” in each case. For the same compound, in [7], the activation was 0.112%.

For `Cc1cc(C)c(C(=O)P(=O)(C(=O)c2c(C)cc(C)cc2C)c2ccccc2)c(C)c1`, the Potency entry (in experiment [1]; in experiment [2]; in experiment [8]; in experiment [4]; with Aromatase (Homo sapiens); in [5]) was “inactive” in each case. Further, in experiment [7], the activation is 37.1%.

With `CN(N=O)C(N)=O`, the Potency result (in [1]; in [2]; in experiment [4]; in the experiment with Aromatase (Homo sapiens); in experiment [5]) was “inactive” each time.

Take `CCOC(=O)NC(=S)Nc1ccccc1NC(=S)NC(=O)OCC`: the Potency in experiment [1] is 54.5 µM (active). Also, the Potency result (in [2]; in experiment [4]; with Aromatase (Homo sapiens); in experiment [5]) was “inactive” each time.

Consider `CC(C)(C)NCC(O)c1cc(Cl)c(N)c(Cl)c1` (centres undefined), for which the Potency result (in experiment [1]; in experiment [2]; with Aromatase (Homo sapiens)) was “inactive” each time. In addition, the compound was called inactive in experiment [3].

As for `CC(C)[N+](=O)[O-]`, the Potency entry (in [1]; in [2]; in [4]; with Aromatase (Homo sapiens); in experiment [5]) was “inactive” in each case. Further, the call in experiment [3] was inactive.

These data come from PubChem BioAssay (Tox21).
